Tests used:
[1] = biological target: T1, Aspartate--tRNA(Asp/Asn) ligase (Mycobacterium tuberculosis (strain ATCC 25618 / H37Rv)) (UniProt P9WFW3); test: Assay for Asp RNA synthetase-1 from Mycobacterium tuberculosis; assay type: functional; design: scale not given: direction of the effect not stated beside the values; conditions: 30 µM; further: in the data most compounds retested in dose-response had high values
T1 sequence (whole entry): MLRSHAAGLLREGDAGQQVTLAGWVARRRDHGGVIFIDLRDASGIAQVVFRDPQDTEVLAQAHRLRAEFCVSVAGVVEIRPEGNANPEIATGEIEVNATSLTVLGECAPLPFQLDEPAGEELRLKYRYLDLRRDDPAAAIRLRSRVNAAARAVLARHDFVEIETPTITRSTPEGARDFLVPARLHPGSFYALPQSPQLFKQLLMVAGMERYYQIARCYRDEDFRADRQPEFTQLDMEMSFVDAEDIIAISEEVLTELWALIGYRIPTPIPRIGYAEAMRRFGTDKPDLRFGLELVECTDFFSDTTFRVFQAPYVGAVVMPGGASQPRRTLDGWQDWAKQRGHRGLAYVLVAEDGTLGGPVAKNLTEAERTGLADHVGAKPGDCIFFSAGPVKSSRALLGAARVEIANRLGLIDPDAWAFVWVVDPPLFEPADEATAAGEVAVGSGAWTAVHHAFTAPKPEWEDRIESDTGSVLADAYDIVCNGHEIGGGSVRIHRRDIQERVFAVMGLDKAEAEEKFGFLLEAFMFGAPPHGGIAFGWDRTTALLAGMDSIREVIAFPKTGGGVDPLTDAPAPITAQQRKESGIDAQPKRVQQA

[2] = biological target: Shiga toxin 2 (Escherichia coli O157:H7) (UniProt P09385+P09386); test: E. coli 0.157:H7 Shiga Toxin SOP - stx2 screening assay; assay type: functional; design: scale not given: direction of the effect not stated beside the values; conditions: 30 µM

SMILES | Percent Effect [1] | Percent Effect [2]
O=C(c1ccc(-n2cccn2)nc1)N1CCC(Nc2cccnn2)CC1 | -2.94% | 26.9%
Cc1nn(C)c(N2CCOCC2)c1CNC(C)c1cccnc1 (configuration not stated) | -8.69% | 9.24%
COCc1cncc2c1CCN(C(=O)c1ccc(C)o1)C2 | 8.15% | -6.15%
Cc1cc(C)c2c(OCC(=O)NC(C)C)nn(C)c2n1 | -1.15% | -0.409%
Cc1cnn(CC2CCCCN2CCn2cncn2)c1 (configuration not stated) | -2.34% | -38%
CCc1nccn1C1CCCN(C(=O)c2ccc(C(=O)NC)nc2)C1 (configuration not stated) | 2.25% | 2.77%
CCOCCOc1ccccc1C(=O)N1CCCC(c2ncc[nH]2)C1 (configuration not stated) | 7.07% | -32.6%
Cc1cnn(CC2CCCCN2CC(=O)NCc2ccccn2)c1 (configuration not stated) | -0.659% | 0.25%
Cc1cccc(OCCC(=O)N(C)CCNS(C)(=O)=O)c1C | 0.299% | 6.1%
NC(=O)c1csc(C(=O)N2CCCC(n3ccnc3)C2)c1 (configuration not stated) | -4.35% | 0.351%
Cn1ccc(C(=O)N2CCC[C@]3(C[C@@H](OCc4ccccn4)CO3)C2)n1 | -1.05% | -3.97%
Cc1cccc(-c2ccc(C(=O)NCC3CCOC3)c(=O)[nH]2)c1 (configuration not stated) | 7.65% | 15.2%
CC(C)Oc1ncc(C(=O)N2CCC(NC(=O)C3CC3)CC2)cc1Cl | -4.56% | -46.9%
O=C(N[C@@H]1CCNC[C@H]1O)c1ccc(F)c(Cl)c1 | -0.19% | 12.3%
Nc1nccc(NCc2cc3n(n2)CCCN(C(=O)C2CCC2)C3)n1 | 0.0228% | 1.54%
CNC(=O)c1cc2c(nc1NCC1CC1)CCN(S(=O)(=O)C1CC1)CC2 | 7.68% | -5.47%
CCCNC(=O)c1ccc(NC(=O)c2cccc(OCC)c2)cc1 | 2.98% | -85.2%
CCS(=O)(=O)N1Cc2nccn2CC(Cn2nc(C)nc2C)C1 (configuration not stated) | 0.776% | 6.38%
CN(Cc1cccs1)C(=O)CS(=O)(=O)Cc1ccc(Cl)c(Cl)c1 | 3.86% | 0.473%
CC(C)c1nnc2ccc(N3CCC(C(N)=O)CC3)nn12 | -3.92% | -20.5%
Cc1oncc1C(=O)N1CCC2(CCN(Cc3ccccn3)C2=O)C1 (configuration not stated) | -2.39% | -12.9%
CC(C)(C)C(=O)NCCc1ccn(-c2ccccc2)n1 | -7.82% | -32.2%
CC(C)CN1C(=O)c2ccc(C(=O)NCCc3c[nH]cn3)cc2C1=O | 0.813% | -22.9%
CN(CCc1cccs1)C1CCCN(Cc2noc(C3CC3)n2)C1 (configuration not stated) | -1.53% | 16.2%
O=C(NCc1cc[nH]n1)N(CCCO)C1CCc2ccccc21 (configuration not stated) | 1.93% | 0.536%
CCOc1cc(C)nc(N2CCN(C(=O)CC)CC2)n1 | 0.408% | 12.8%

SMILES | Percent Effect [1] | Percent Effect [2]
Cc1ccc(CC(=O)N2CCCC(c3cc(C)[nH]n3)C2)cn1 (configuration not stated) | -0.962% | -18.6%
CN(C)CCN1CCO[C@H]2CN(Cc3cnn(C)c3)C[C@H]21 | -1.31% | -7.4%
Cc1cc(C)n(CC(=O)NC(Cc2ccsc2)c2ccccn2)c(=O)n1 (configuration not stated) | -2.19% | -15.3%
Cc1nc2cc(C(=O)N3CCCC(n4cncn4)C3)ccc2n1C (configuration not stated) | -8.92% | -28.5%
Cc1ccc(C)c(-c2csc(N)c2C#N)c1 | 2.35% | 4.18%
CC(=O)N(Cc1ncc(C)o1)C1CCN(Cc2noc(C)n2)C1 (configuration not stated) | 5.42% | 4.63%
O=C(c1cccc(CN2CCCC2)c1)N1CCCC(n2cncn2)C1 (configuration not stated) | 11.7% | 14%
CNC(=O)CCc1cc(C)nc(C2CCCN2)c1 (configuration not stated) | 0.0149% | -4.41%
O=C(Cc1csc(-c2ccco2)n1)N1CCN(c2cnccn2)CC1 | -2.43% | -70.6%
Cc1cc(-c2nn(C)c(Cl)c2CN2CCOCC(O)C2)no1 (configuration not stated) | -2.42% | 16.3%
O=C(C1SCCc2sccc21)N1CCN(CCO)CC1 (configuration not stated) | -0.774% | 24.8%
CCCc1cc(C(=O)N2CCCC2c2cccnc2)[nH]n1 (configuration not stated) | 3.74% | 11.1%
CCc1ccc(CNC(=O)N2CCN(Cc3cc(C)no3)CC2)s1 | 12% | 27%
CSCC[C@H](N)C(=O)NCc1cc2n(n1)CCCN(C(=O)C1CCC1)C2 | -3.26% | 2.24%
Cc1n[nH]c(C)c1NC(=O)CN1CCn2c(nnc2C(C)C)C1 | 0.173% | 13.2%
CC(C)(C)c1n[nH]c(C2CN(C(=O)c3cc(Cl)c[nH]3)CCO2)n1 (configuration not stated) | -4.97% | 0.626%
CCn1cc(CN(C)S(=O)(=O)c2ccc(Cl)cc2)cn1 | -1.31% | -34%
O=C(NCCCNC(=O)c1cccc(O)c1)Nc1ccc(F)cc1F | -6.98% | -56%
C[C@H]1C[C@H]2CN(C(=O)c3ccncn3)CC[C@H]2O1 | -0.436% | -34.2%
O=C1CCCN1CC1CN(C(=O)CC2CCCC2)Cc2nccn2C1 (configuration not stated) | 4.01% | -4.12%
Cc1nc[nH]c1CN(C)CC1CCCN(CCc2ccc(Cl)cc2)C1 (configuration not stated) | 4.6% | -62.7%
CNC(=O)C1Cn2ccnc2C2(CCN(CCF)CC2)O1 (configuration not stated) | 2.17% | -8.7%
CN(C)c1ccc(C(=O)N2CCN(Cc3cscn3)CC2)cc1F | 5.95% | -20.8%
CCNc1nc2c(s1)C(=O)CN(C(=O)NCCc1ccccc1)C2 | 2.72% | -10.6%
O=C(NC1CC1)[C@@H]1CCO[C@@H]2CCN(Cc3ccsc3)C[C@H]21 | 0.474% | -0.513%
CC(C)(C)c1nnc(CN2CCCC(Cn3cncn3)C2)o1 (configuration not stated) | 0.322% | 13%

SMILES | Percent Effect [1] | Percent Effect [2]
COCCN1CCN(Cc2ccc(F)c(C)c2)[C@H]2CS(=O)(=O)C[C@H]21 | -3.12% | -5.44%
C[C@H](O)CNC(=O)c1cnc(-c2ccccc2)nc1O | 2.44% | -10.8%
CCc1[nH]ncc1C(=O)N1CCCC(n2ccnc2C(C)C)C1 (configuration not stated) | 4.54% | 5.75%
CC(C)CCN1CCC2(CC1)CN(C(=O)c1cnccn1)CCO2 | -0.349% | -0.912%
Clc1ccc2cccnc2c1CN1CCCC(Cn2cncn2)C1 (configuration not stated) | -1.86% | -6.27%
O=C(Cc1ccc2c(c1)OCCO2)NC1CCCC1 | -0.698% | 3.29%
CCN(C)S(=O)(=O)N(CC)Cc1ccc2c(c1)OCO2 | 3.49% | 12.6%
Cc1csc(N2CCN(C(=O)CCn3cncn3)CC2)n1 | -4.23% | -2.86%
CC(C)c1n[nH]c(C2CN(C(=O)c3cccc4cn[nH]c34)CCO2)n1 (configuration not stated) | 7.47% | 9.23%
CC(C)c1cc(C(F)(F)F)n2nc(CCC(=O)O)nc2n1 | -1.46% | 52.4%
Cn1c(Nc2cn[nH]c2)c(C#N)c(=O)n(C)c1=O | -0.24% | -19.1%
Cc1cc(C)c(CNC(=O)N2CCCC2C(N)=O)c(=O)[nH]1 (configuration not stated) | -6.91% | -4.4%
CN(Cc1ccco1)C(=O)CN1CCCCC1Cn1cccn1 (configuration not stated) | -0.346% | -5.72%
CC(=O)N(Cc1noc(C2CC2)n1)C1CCN(Cc2ccncc2)C1 (configuration not stated) | 1.34% | -5.75%
CN(Cc1ccccc1)CC(O)Cn1cnc2ccsc2c1=O (configuration not stated) | -1.75% | -2.3%
CC1COCCN1Cc1nc(-c2cccc(Br)c2)no1 (configuration not stated) | 4.5% | 32%
Fc1cccc(N2CCCC3(C2)CN(c2ncccn2)CCO3)c1 (configuration not stated) | 2.81% | -2.38%
CC(O)CNC(=O)NCc1ccc(N2CCNC(=O)C2)cc1 (configuration not stated) | 2.09% | -86.8%
Fc1ccc(CN2CCC(c3n[nH]c4ncccc34)CC2)cc1F | 5.4% | 15.2%
Cc1ccc(-c2nc(CN3CCOC(c4ccccc4)C3)cs2)o1 (configuration not stated) | -0.792% | 13%
CCC(CC)c1cc(CNC(=O)N2CCOCC2CC)on1 (configuration not stated) | -2.19% | 9.7%
COc1ccc(OC)c(-c2nc(CN(C)Cc3nncn3C)c(C)o2)c1 | 5.61% | -20.1%
CCc1nnc2n1CCN(C(=O)COCCc1ccccc1)C2 | 3.29% | 24.8%
O=C1CC2(CCN(CC3CC3)C2)CN1c1ccc2c(c1)OCO2 (configuration not stated) | 14.6% | -55.4%
Cn1ccc(C(=O)N2CCN(c3ncccn3)CC2)cc1=O | 1.62% | 22.4%
CCc1cccc(N2CCC(NC(=O)c3ccc(=O)[nH]n3)CC2)c1 | 3.83% | -1.12%

SMILES | Percent Effect [1] | Percent Effect [2]
Cc1cccc(C(=O)NCc2ccc(S(N)(=O)=O)cc2)n1 | -0.577% | -16.4%
COCCCN1CCCN(C(C)C(=O)Nc2cccc(I)c2)CC1 (configuration not stated) | 0.0704% | -31.1%
CN(C)CC1(O)CCN(S(=O)(=O)c2ccc(F)cc2)C1 (configuration not stated) | -0.491% | 12.7%
Cc1cc(-c2cnc(NCc3cccnc3)nc2C(C)(C)C)on1 | 2.07% | 2.89%
Cc1cnn(CC2CCCN2C(=O)c2ccc3cc[nH]c3c2)c1 (configuration not stated) | -4.26% | 1.09%
CCc1cccc(N2CCC(NC(=O)c3cc[nH]n3)CC2)c1 | 7.15% | 18.9%
CC(C(=O)NCCCN1CCCCCC1=O)n1cncn1 (configuration not stated) | 2.08% | 20%
CC(=O)N1N=C(c2ccccc2)OC1C(=O)NCCc1cccc(Cl)c1 (configuration not stated) | -3.19% | 19.6%
CCn1c(C(=O)N2CCN(CC(C)O)CC2)cc2ccccc21 (configuration not stated) | -4.64% | -48.2%
Cc1cc(CN(C)C(=O)c2ccc(C(F)(F)F)nc2)no1 | -0.926% | -2.99%
CCc1ncc(CNC2CC(=O)N(CCc3cccc(Cl)c3)C2)cn1 (configuration not stated) | -0.729% | -24.9%
CCc1nc(C(=O)N2CCCC2)nn1-c1ccccc1Cl | -1.24% | 6.73%
O=S1(=O)CCN(Cc2cccnc2)[C@H]2CCN(c3ncccn3)CC[C@H]21 | 1.96% | -36.2%
COC(=O)c1ccc(C2CC(=O)Oc3cc(C)[nH]c(=O)c32)cc1 (configuration not stated) | -5.75% | -8.85%
CCS(=O)(=O)NC(C(=O)NC)c1ccc(F)c(F)c1 (configuration not stated) | -0.436% | 10.3%
c1cc(CN2CCN(Cc3cscn3)CC2)cs1 | 1.38% | 26.6%
Cc1ccc(C(=O)N2C[C@H]3CCC[C@@]3(COCc3cccnc3)C2)s1 | 6.3% | -7.06%
Cc1csc([C@@H]2C[C@@H]3CCN(C(=O)c4cc(C)on4)C[C@H]3O2)n1 | 0.801% | -17.6%
CCc1nc(C)ncc1C(=O)N1CCCC(n2nc(C)nc2C)C1 (configuration not stated) | -3.03% | 0.321%
Cn1cccc1CCC(=O)N1CCC2(CC1)c1ccccc1CC2O (configuration not stated) | 2.11% | -22.3%
Cc1cc(C(=O)N2C[C@@H]3COC[C@]3(c3nnc(C4CC4)o3)C2)on1 | 2.94% | -27.3%
Cc1cnn(CC2CCCCN2Cc2nnc(C3CC3)n2C)c1 (configuration not stated) | -3.3% | 1.19%
Cc1ccc(-c2cc(N)c(=O)n(CC(=O)NC3CCCCC3)n2)s1 | 1.95% | 13.1%
